Assay results published in PubChem BioAssay (NCI).
About 83,000 compounds went through this panel and 20% of them were active in at least one assay; those are over-represented in the sample as a whole.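 Results are percent growth after 48 hours of single-concentration exposure. 100 means growth as in untreated cells, lower positive values show inhibition; negative values down to -100 show cell death.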 Active and inactive are the calls of the source. Rule for the calls: active = growth percent below 10; inactive = the rest.

Columns and labels:
Test in all cases: NCI-60 one-dose screen, 48 h (100 = growth as untreated, 0 = no growth, -100 = all killed)
Settings in all cases: 10 µM unless noted
T-47D breast = test system: T-47D breast
MDA-MB-435 melanoma = test system: MDA-MB-435 melanoma
SW-620 colon = test system: SW-620 colon
MCF7 breast = test system: MCF7 breast
HCT-116 colon = test system: HCT-116 colon
HCC-2998 colon = test system: HCC-2998 colon
KM12 colon = test system: KM12 colon
BT-549 breast = test system: BT-549 breast

Measured: growth

CCCOc1cc2ccccc2cc1C(=O)Nc1nc(N)c2c(ccc3nccc32)[nH]1
active: T-47D breast -51% | MDA-MB-435 melanoma -94.5% | SW-620 colon -80.4% | MCF7 breast -52.3% | HCT-116 colon -58.9% | HCC-2998 colon -68.3% | KM12 colon -72.8%

COc1ccc(-n2nc(C)c3c(Nc4ccc(NC(=O)Nc5cccc(C(F)(F)F)c5)cc4)ncnc32)cc1
active: T-47D breast -13.9% | MDA-MB-435 melanoma 6.96% | MCF7 breast 2.15% | HCT-116 colon 1.52% | KM12 colon 2.78%
inactive: SW-620 colon 12.4% | HCC-2998 colon 14.1%

CCCCCCN(CCCCCC)CCC(O)c1ccc2ccccc2c1 (configuration not stated)
inactive: T-47D breast 34.4% | BT-549 breast 74.7% | MDA-MB-435 melanoma 68.3% | SW-620 colon 48.2% | HCT-116 colon 24.3% | HCC-2998 colon 44.6% | KM12 colon 56.2%

CN1CCN(CCCOc2cccc3nc(Nc4ccc(Cl)c(F)c4)ccc23)CC1
active: SW-620 colon -34.1% | KM12 colon -34.7%
inactive: T-47D breast 38.5% | BT-549 breast 80% | MDA-MB-435 melanoma 25.3% | HCT-116 colon 31.6% | HCC-2998 colon 55.2%

COc1cccc(/C=N/NC(=O)c2ccccc2Nc2ccnc(C(F)(F)F)c2)c1O
inactive: T-47D breast 17.6% | MDA-MB-435 melanoma 31.9% | SW-620 colon 31.9% | HCT-116 colon 12.8% | HCC-2998 colon 51.2% | KM12 colon 38.8%
active: MCF7 breast 3.13%

Nc1n[nH]c2ccc([C@@H]3Nc4cc5c(cc4[C@H]4C6CCC(C6)[C@@H]34)C(=O)NC5)cc12 (some centres not stated)
inactive: T-47D breast 76.9% | SW-620 colon 18.5% | HCC-2998 colon 17.1%
active: BT-549 breast -0.949% | MDA-MB-435 melanoma -21.5% | HCT-116 colon 6.53% | KM12 colon 8.14%

CCCn1c(=O)[nH]c(N)c([C@H]2c3ccccc3Oc3[nH]c(=O)n(CCC)c(=O)c32)c1=O
inactive: T-47D breast 34.7% | BT-549 breast 42.8% | MDA-MB-435 melanoma 84.4% | SW-620 colon 61.2% | HCT-116 colon 32.5% | HCC-2998 colon 104% | KM12 colon 99.8%

Cc1nc2ccccc2n1C(=O)C[C@@H]1NC(=S)NC1=O
inactive: T-47D breast 96.7% | MDA-MB-435 melanoma 97.8% | SW-620 colon 99.4% | MCF7 breast 93.9% | HCT-116 colon 92.5% | HCC-2998 colon 102% | KM12 colon 102%

COc1ccc(/C=C/C(=O)c2cc(O)ccc2O)cc1
inactive: T-47D breast 89.8% | BT-549 breast 90.4% | MDA-MB-435 melanoma 75.8% | SW-620 colon 100% | HCT-116 colon 97.4% | HCC-2998 colon 106% | KM12 colon 84.1%

COc1ccc(NC(=O)c2ccc(/C=C/C(=O)c3ncc[nH]3)cc2)cc1
inactive: T-47D breast 68.5% | MDA-MB-435 melanoma 67.1% | SW-620 colon 34.5% | MCF7 breast 25.1% | HCT-116 colon 71.5% | HCC-2998 colon 83.9% | KM12 colon 27.5%

C=C1c2nc3ccccc3n2C=C(c2ccc(Cl)cc2)N1Cc1ccc(OC)cc1
inactive: T-47D breast 48% | MDA-MB-435 melanoma 97.9% | SW-620 colon 92.7% | MCF7 breast 54% | HCT-116 colon 63.5% | HCC-2998 colon 80.4% | KM12 colon 95.4%

CC[C@H]1OC(=O)[C@H](C)[C@@H](O[C@H]2C[C@@](C)(OC)[C@@H](O)[C@H](C)O2)[C@H](C)[C@@H](O[C@@H]2O[C@H](C)C[C@H](N(C)C)[C@H]2O)[C@](C)(O)C[C@H](C)CN(C)[C@H](C)[C@@H](O)[C@]1(C)O
inactive: T-47D breast 108% | BT-549 breast 98.4% | MDA-MB-435 melanoma 96.9% | SW-620 colon 84.2% | HCT-116 colon 90.3% | HCC-2998 colon 95.9% | KM12 colon 95.4%

Cc1nn(-c2ccc(F)cc2)c2ncnc(Oc3ccc(NC(=O)Nc4ccc(Cl)c(C(F)(F)F)c4)cc3)c12
inactive: T-47D breast 94.6% | BT-549 breast 111% | MDA-MB-435 melanoma 104% | SW-620 colon 100% | HCT-116 colon 102% | HCC-2998 colon 99.2% | KM12 colon 108%

CCCCCCCCCCCCC[N+](C)(C)Cc1ccccc1
active: BT-549 breast -72.9% | MDA-MB-435 melanoma -73.6% | SW-620 colon -37.6% | HCT-116 colon -89.9% | HCC-2998 colon -80.5% | KM12 colon -93.6%
inactive: T-47D breast 15.1%

Cc1nc2c3c(-c4ccccc4)c(-c4ccccc4)oc3ncn2n1
inactive: T-47D breast 70% | BT-549 breast 101% | MDA-MB-435 melanoma 100% | SW-620 colon 96.9% | HCT-116 colon 88.5% | HCC-2998 colon 96.2% | KM12 colon 99.3%

Oc1ccccc1-c1nnc(CNc2ccc(Cl)cc2)o1
inactive: T-47D breast 30.9% | BT-549 breast 41.1% | MDA-MB-435 melanoma 33.8% | SW-620 colon 29.4% | HCT-116 colon 42% | HCC-2998 colon 37.5% | KM12 colon 18.9%
